# About 65 (0.1%) of roughly 65,000 compounds showed an effect of 50% or more. The sample holds strong results, similar compounds and a random draw of the others, so the mix is not that of the screen.
# Target: Tryptophan--tRNA ligase (Mycobacterium tuberculosis (strain ATCC 25618 / H37Rv)) (UniProt P9WFT3)
# Assay: Biochemical assay for Mt-TrpRS
# Assay type: functional
# Parameters: scale not given: direction of the effect not stated beside the values
# Details: 10 µM
# Chain of Tryptophan--tRNA ligase (Mycobacterium tuberculosis (strain ATCC 25618 / H37Rv)) (P9WFT3 whole entry): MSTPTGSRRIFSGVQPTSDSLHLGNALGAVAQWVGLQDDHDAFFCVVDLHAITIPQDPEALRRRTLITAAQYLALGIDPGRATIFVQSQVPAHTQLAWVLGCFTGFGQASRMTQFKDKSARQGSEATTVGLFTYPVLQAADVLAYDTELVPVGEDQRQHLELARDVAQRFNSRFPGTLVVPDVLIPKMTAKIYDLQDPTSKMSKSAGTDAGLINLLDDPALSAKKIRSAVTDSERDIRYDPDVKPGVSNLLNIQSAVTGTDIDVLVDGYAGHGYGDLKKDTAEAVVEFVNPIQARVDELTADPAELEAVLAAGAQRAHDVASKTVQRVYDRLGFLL
row,Structure (SMILES),Percent Effect [%]
1,CS(=O)(=O)NC[C@@H]1OC[C@H]2CN(C(=O)c3ccccc3)CC[C@H]21,-2.6
2,CCN(CC)S(=O)(=O)N1CCCC(c2ncc3c(n2)CCN(C)C3)C1 (configuration not stated),50.2
3,CN(C)c1ncccc1CNC(=O)N1CCCC1c1ccsc1 (configuration not stated),-2.64
4,Cc1ncsc1C(=O)N(Cc1cccs1)C1CC1,-1.87
5,Cc1nnc([C@@]23CCO[C@@H]2CCN(S(C)(=O)=O)C3)o1,14.4
6,O=C1N(CCO)CCCC12CCN(Cc1noc(C3CCCC3)n1)C2 (configuration not stated),7.84
7,CCc1cnc(N2C[C@H]3C[C@H](C(=O)NC)[C@@H](C2)O3)nc1,-4.37
8,Cc1nnc(NC(=O)CN(C)C2CCCN(c3cccnn3)C2)s1 (configuration not stated),-2.71
9,O=C(NCC(F)(F)F)C(c1cccnc1)N1CCCC1 (configuration not stated),0.735
10,COc1c(CNC2CCCN(c3ncccn3)C2)c(C(C)C)nn1C (configuration not stated),67.7
11,CN(C)C(=O)c1cncnc1-c1ccc(CNC(=O)C2CCCO2)cc1 (configuration not stated),59.1
12,CS(=O)(=O)N[C@H]1CN(C(=O)c2cscn2)[C@@H]2CCCO[C@H]12,1.91
13,O=C(C1=CCCC1)N1CCO[C@H]2[C@@H](OCC3CC3)CC[C@@H]21,0.105
14,Cc1nn(C)c(N(C)C)c1CNCCNS(C)(=O)=O,-3.19
15,Cc1cc(C)n(CC2CCCN2C(=O)Cc2c(C)noc2C)n1 (configuration not stated),-1.17
16,CCN1CCCN(c2ccc(-n3ccc(C)n3)nn2)CC1,1.17
17,c1ccc(Cn2cccn2)c(CNCC2CNc3ccnn3C2)c1 (configuration not stated),6.16
18,c1cnnc(NCC2CN(CCn3cccn3)CCO2)c1 (configuration not stated),-1.42
19,CC[C@H]1CN2CC[C@H]1C[C@@H]2CNCc1ccc(OC(F)(F)F)cc1,-0.828
20,CC(C)(C)c1nc(CN2CCCC(Cn3cncn3)C2)cs1 (configuration not stated),3.52
21,CSC1=Nc2c(cnn2-c2cccc(Cl)c2)C2=NCCCN12,1.3
22,N#Cc1cn[nH]c1NCc1cc(I)cc(I)c1O,3.89

row,Structure (SMILES),Percent Effect [%]
1,COc1cccc(F)c1CN1CCC(c2nc(C)cc(C)n2)C1 (configuration not stated),70.2
2,CC(C)C(NC(=O)C1CCCC1)c1cc(O)nc(-c2cccnc2)n1 (configuration not stated),65.2
3,Cc1ncsc1C(=O)N(Cc1ccccn1)C1CC1,75.1
4,O=C(C1CCC1)N1C[C@H]2CNC[C@H]2C1,9.01
5,CN(Cc1nnc2n1CCC2)C(=O)c1ccc2c(c1)OCCCO2,19.8
6,Cc1cc(NC(=O)CN2CCc3cncnc3C2)on1,2.85
7,CCn1cnnc1CNC(=O)NC(C)c1cccs1 (configuration not stated),-0.56
8,Cc1cccnc1NCCNC(=O)c1cnc(-c2ccccn2)nc1O,2.7
9,CC(C)OCCCNC(=O)CS(=O)(=O)Cc1ccc(C(C)C)cc1,2.32
10,CC(=O)N1CCC(C(=O)N2CCC2c2nc(-c3ccc(C)s3)no2)CC1 (configuration not stated),56.7
11,O=C(NCC1=CCCCC1)C(c1cccnc1)N1CCOCC1 (configuration not stated),-0.187
12,COCCN1C[C@H]2CCN(C(=O)Nc3ccccc3C)CC[C@H]2S1(=O)=O,-4.45
13,Cc1nn(C)c(N(C)C)c1CNCCS(C)(=O)=O,57.4
14,CO[C@@H]1CC[C@H]2[C@H]1OCCN2CCOCc1ccccc1,-7.44
15,CC(C)CC(=O)N1C[C@H]2CCCN(S(=O)(=O)c3ccc(Cl)s3)[C@H]2C1,-3.18
16,Cc1c[nH]c(CN2CC[C@@]3(O)CCN(C(=O)C4CCC4)C[C@H]3C2)n1,1.37
17,Cc1nc(CN(Cc2cccs2)C2CCS(=O)(=O)C2)oc1C (configuration not stated),1.07
18,Cc1ncsc1C(=O)N(Cc1ccccc1)C1CC1,-6.55
19,Cc1ncsc1C(=O)NC1CCN(CCCC#N)CC1,-4.15
20,O=C(c1ccccn1)N1C[C@@H]2CC[C@H](C1)N(C(=O)CCN1CCCC1)C2,4.71
21,CC(C)NC(=O)N(C)C(c1cccc(F)c1)c1ccccn1 (configuration not stated),-3.48
22,Cn1ccnc1CN1CCN2C[C@H](Oc3ccccc3)C[C@H]2C1,2.44

row,Structure (SMILES),Percent Effect [%]
1,Cc1cc(CN2CCN(C(=O)NCc3ccoc3)CC2)no1,-3.89
2,CC(NCc1c(C(C)C)nn(C)c1N1CCOCC1)C(N)=O (configuration not stated),-6.01
3,CC(=O)N1CCN(C(=O)c2cc(C(C)C)no2)[C@H]2CS(=O)(=O)C[C@H]21,-1.55
4,COCCc1noc(CN(C)C2CCCN(c3ccc(C)nn3)C2)n1 (configuration not stated),0.711
5,CN(C)c1ncccc1CNC(=O)N1CCCC1CN1CCCCC1 (configuration not stated),-0.719
6,CN1C(=O)CC(C(=O)O)C12CCN(Cc1ccc(F)c(Cl)c1)CC2 (configuration not stated),-3.47
7,COc1ccc(Cc2nnc(NC(=O)C3CC34CCC4)s2)cc1OC (configuration not stated),1.5
8,Cc1cc(C)n(CC2CCCN2C(=O)c2c(C)noc2C)n1 (configuration not stated),66.8
9,COCCc1noc(CN(C)C2CCCN(c3cccnn3)C2)n1 (configuration not stated),67.5
10,CCN(CCCNCc1c(C)nn(C)c1N(C)C)S(C)(=O)=O,-2.27
11,CC(C)c1nn(C)c(N2CCOCC2)c1CNCC(=O)N(C)C,4.97
12,Cn1cc(CN2CCO[C@H]3CN(Cc4ccco4)C[C@H]32)cn1,-5.69
13,CCN(CC)S(=O)(=O)N1CCCC1c1cccc(Nc2ncc(C)s2)n1 (configuration not stated),1.88
14,Cc1c(Cl)c(C(=O)NC(C)CN2CCOCC2)nn1C (configuration not stated),-1.4
15,COCC(=O)NCc1ccc(-c2ncncc2C(=O)N(C)C)cc1,-3.46
16,O=S1(=O)CCC(N(Cc2nc(-c3ccccn3)no2)Cc2cccs2)C1 (configuration not stated),-6.38
17,CCCc1nnc(NC(=O)NC(C)Cn2cccn2)s1 (configuration not stated),-6.24
18,CC(=O)N1CC2(CCN(Cc3ccc(Cl)cc3)CC2)Cc2ccccc21,-5.45
19,Cc1cccc(COC[C@]23COC[C@H]2CN(c2ncccn2)C3)n1,-0.382
20,O=C([C@H]1CN(Cc2nccs2)C[C@H]2OCC[C@@H]12)N1CCCC1,4.93
21,CCc1nc(CN(C)C2CCCN(c3cccnn3)C2)no1 (configuration not stated),10.3
22,CC(c1ccncc1)N1Cc2nc(N(C)C)ncc2C1=O (configuration not stated),0.86

row,Structure (SMILES),Percent Effect [%]
1,c1cnnc(N2CCCC(NCc3nc(-c4ccco4)no3)C2)c1 (configuration not stated),90.8
2,COc1ccc(CN2C[C@@H]3OCCN(CC4CCCO4)[C@@H]3C2)cc1 (some centres not stated),4.27
3,Cc1ccc(-c2nc(CN3CCCC3Cn3cncn3)co2)cc1 (configuration not stated),-4.8
4,CN(CC(=O)Nc1ccncc1)C1CCCN(c2cccnn2)C1 (configuration not stated),-2.13
5,CC(C)c1nc(C2CCCN2C(=O)c2cnns2)no1 (configuration not stated),-5.71
6,CCS(=O)(=O)N1CCC[C@]2(C(=O)N(C)C)CN(c3ccccn3)C[C@@H]2C1,-1.99
7,COc1cccc(F)c1CN1CCC(c2nccc(C)n2)C1 (configuration not stated),-3.03
8,Cc1ccc(CN(C)C(=O)CN2CCCC(Cn3cncn3)C2)cc1 (configuration not stated),11.8
9,Cc1noc(CN(Cc2cccs2)C2CCS(=O)(=O)C2)n1 (configuration not stated),-5.5
10,O=C1CC[C@H]2CN(Cc3ccc(Cl)s3)CC[C@H]2N1CCc1c[nH]cn1,0.411
11,O=S1(=O)CCC(N(Cc2nc3ccccc3o2)Cc2cccs2)C1 (configuration not stated),57
12,Cc1ccc(N2CC[C@H]3OCC[C@@]3(C(=O)N3CCCC3)C2)nn1,1.02
13,CCn1c(SC)nnc1C1CCN(C(=O)N2CCCC2)CC1,-3
14,Cn1cnnc1C1CCN(C(=O)c2cc3c(s2)CCCC3)CC1,83.8
15,Cc1nn(C)c(C)c1C1CCCN1C(=O)c1ccc(Cl)o1 (configuration not stated),0
16,Cc1ccccc1CNC(=O)N1C[C@H]2C[C@H](C(=O)N3CCCC3)[C@@H](C1)O2,-2.16
17,CCCS(=O)(=O)N1CC[C@H]2O[C@H](c3nnc(C)o3)CC[C@H]21,-5.84
18,Cn1nc(C#N)c2c1CN(C(=O)c1ccco1)CCC2,50.1
19,COc1ccc2nnc(CCCC(=O)NCc3cccn3C)n2n1,1.21
20,c1coc(CN2CC[C@H]3O[C@@H](COCC4CC4)CC[C@H]32)c1,-3.59
21,CC(C)(C)c1nc(CN(Cc2cccs2)C2CCS(=O)(=O)C2)no1 (configuration not stated),-0.877
22,Cc1ccc(CNCc2nnc3n2CC(C(F)(F)F)CC3)o1 (configuration not stated),-0.327

row,Structure (SMILES),Percent Effect [%]
1,O=C(O)CCCC(=O)N1CCC(c2noc3cc(F)ccc23)CC1,1.46
2,CC(C)Cc1noc(CN2CCN(c3nccs3)CC2)n1,-1.84
3,CCS(=O)(=O)NCCCNCc1c(C)nn(C)c1N(C)C,51.9
4,Cc1oncc1C(=O)N1C[C@H]2CCCC(N(C)Cc3cccs3)[C@H]2C1 (some centres not stated),0.971
5,Cc1ccc(CN2C[C@H](N3CCOCC3)[C@@H]3OCCC[C@@H]32)o1,-6.03
6,Cc1cnn(CC2CCCN2Cc2nc(N)c3ccccc3n2)c1 (configuration not stated),57.9
7,CCCC(=O)N(C)C(c1cccc(F)c1)c1ccccn1 (configuration not stated),-2.61
8,CC(C(=O)NCc1ccc(N2CCCC2)nc1)S(C)(=O)=O (configuration not stated),59.5
9,Cc1cccc(CN2CCC[C@@H]3CN(C(=O)c4ccco4)C[C@@H]32)n1,0.174
10,CC(C)N1CCCC2(CCN(Cc3noc(C4CCCC4)n3)C2)C1=O (configuration not stated),54.2
11,CNC(=O)c1nc(CN2CCOC(CCCC(C)C)C2)no1 (configuration not stated),0.819
12,Cn1cnnc1C1CCN(C(=O)c2cc3c(s2)CCC3)CC1,-1.59
13,O=C(COc1ccc(Cl)cc1)N1CCOCC1c1ncon1 (configuration not stated),3.96
14,O=S(=O)(c1ccccc1)N1C[C@@H]2COC[C@]2(COCC2CC2)C1,9.94
15,COCC1CC2(CCN(C(=O)c3ccc(OC)c(Cl)c3)CC2)CO1 (configuration not stated),-1.65
16,CCc1nnc(CN2CCCCC2Cn2cncn2)o1 (configuration not stated),75.1
17,O=C(CC1CC1)N1CCC2(CC1)C(=O)NCCN2Cc1ccccc1,54.2
18,O=C(CC1CC1)N1CCC2(CC1)CN(Cc1cccnc1)C(=O)CO2,-3.48
19,Cc1ccc(-c2noc(C3CCN3C(=O)c3ccn(C)n3)n2)s1 (configuration not stated),-4.63
20,CCN1CCN(C(=O)c2cc(-c3ccc(C)o3)n[nH]2)[C@H]2CS(=O)(=O)C[C@H]21,2.31
21,Cc1noc(C)c1CN(Cc1cccs1)C1CCS(=O)(=O)C1 (configuration not stated),59.4
22,C=C1C(C)(C)[C@H]2CC[C@]1(C(=O)N1CCC(n3cc(CCO)nn3)CC1)C2,1.01

row,Structure (SMILES),Percent Effect [%]
1,Cc1cc(NC(=O)CN2CCc3cncnc3C2)no1,69
2,CC(=O)N1CCC1c1nc(-c2ccc(C)s2)no1 (configuration not stated),13.1
3,CCN1C[C@@H]2[C@@H](OC)CCN(C(=O)c3cc(C)nn3CC)[C@@H]2C1,-1.95
4,Cc1nnc2n1CCN(Cc1csc(-c3ncccn3)n1)C2,59
5,CN1CCc2nc(C3CCCN(S(=O)(=O)c4ccccc4)C3)ncc2C1 (configuration not stated),-1.11
6,c1ccc(NC[C@@H]2CCC[C@@H]3CN(Cc4cc[nH]n4)C[C@@H]32)nc1,-8.1
7,N#Cc1cn[nH]c1NCc1cc(Cl)cc(Cl)c1O,8.64
8,C[C@H]1C[C@H]2CN(C(=O)CC3CC3)CC[C@H]2O1,2.03
9,CCn1cc(NC(=O)NC(CO)Cc2c[nH]c3ccccc23)cn1 (configuration not stated),2.58
10,NC[C@H]1CC[C@H](c2c(C(N)=O)sc3ccccc32)CC1,-6.86
11,O=C(c1ccnnc1)N1C[C@@H]2C[C@@H](c3nc(C4CC4)cs3)O[C@@H]2C1,2.42
12,Cc1ncoc1C(=O)N1C[C@H]2CCC[C@@]2(COCC2CCOCC2)C1,-1.66
13,CCS(=O)(=O)N1C[C@@H](OCc2ccccn2)[C@@H]2OCCC[C@@H]21,4.01
14,CC(=O)Nc1ccc(CN2C[C@H]3CC[C@@H]2CN(c2ncccn2)C3)cc1,3.06
15,CCOc1ccc2ccccc2c1CNCC1CCS(=O)(=O)C1 (configuration not stated),-4.67
16,O=C(c1ccno1)N1CCN2C(=O)N(Cc3ccc(F)cc3)C[C@H]2C1,0.0753
17,O=C(NS(=O)(=O)c1cccnc1)C1CC(c2ccccc2)=NO1 (configuration not stated),54.1
18,CNC(=O)c1nc(CN2CCOC(C(F)(F)F)C2)no1 (configuration not stated),69.6
19,c1ccc(O[C@@H]2CC[C@H]3[C@H]2OCCN3Cc2ccsc2)nc1,8.46
20,CC(C)C(NC(=O)C1CC1)c1cc(O)nc(-c2cccnc2)n1 (configuration not stated),2.42
21,COc1ccc(C(=O)N2CCO[C@H]3[C@@H](OCC4CC4)CC[C@@H]32)cc1F,-0.755
22,CCC(CC)c1nnc(NC(=O)NC(C)Cn2cccn2)s1 (configuration not stated),69.6

# From ChEMBL document CHEMBL3988442, “University of Dundee, Small-Polar-MMV Screening Library” (2021)
